# Key:
# Conditions in all cases: concentration: 1 μM, replicates: in singlicate; n = 1
# [1] = system: ALK
# [2] = system: T1, AMPK-alpha1
# T1 construct: gene PRKAA1
# [3] = system: T2, AMPK-alpha2
# T2 construct: gene PRKAA2
# [4] = system: ANKK1
# [5] = system: T3, ARK5
# T3 construct: gene NUAK1
# [6] = system: T4, ASK1
# T4 construct: gene MAP3K5
# [7] = system: T5, ASK2
# T5 construct: gene MAP3K6
# [8] = system: AURKA
# [9] = system: AURKB
# [10] = system: AURKC
# [11] = system: AXL
# [12] = system: T6, BIKE
# T6 construct: gene BMP2K
# [13] = system: BLK
# [14] = system: BMPR1A
# [15] = system: BMPR1B
# [16] = system: BMPR2
# [17] = system: BMX
# [18] = system: BRAF
# [19] = system: T7, BRK
# T7 construct: gene PTK6
# [20] = system: BRSK1
# 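Note: KINOMEscan kinase panel screen.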
SMILES,%Inh [1] [%],%Inh [2] [%],%Inh [3] [%],%Inh [4] [%],%Inh [5] [%],%Inh [6] [%],%Inh [7] [%],%Inh [8] [%],%Inh [9] [%],%Inh [10] [%],%Inh [11] [%],%Inh [12] [%],%Inh [13] [%],%Inh [14] [%],%Inh [15] [%],%Inh [16] [%],%Inh [17] [%],%Inh [18] [%],%Inh [19] [%],%Inh [20] [%]
CCS(=O)(=O)c1ccc(OC)c(Nc2ncc(-c3ccc(F)cc3)o2)c1.Cl [GW591947],22,8,17,7,3,0,0,3,0,26,0,22,41,14,0,0,0,0,0,0
Cc1c(Cn2c(C)nn3c(=O)cc(N4CCO[C@H](C)C4)nc23)cccc1C(F)(F)F [GSK2373690],22,0,27,0,2,11,15,0,27,30,0,31,10,15,0,0,21,0,32,7
Cc1nnc(-c2ccc3ncn(-c4ccc(S(C)=O)cc4)c3c2)o1 (centres unmarked),6,0,2,0,21,0,0,21,10,5,4,0,0,19,0,0,12,0,19,0
COC(=O)c1c(-c2ccccc2)c2cc(C)ccc2c(=O)n1Cc1ccccc1,0,0,0,0,4,0,0,0,9,0,0,0,0,0,0,0,19,79,0,0
COc1cc(Nc2ccnc3ccc(C(F)(F)F)cc23)cc(OC)c1OC [GW577382],22,0,25,12,10,6,19,49,0,7,12,0,34,0,22,22,16,8,8,0
Cc1cccc(-c2cc(-c3c[nH]nc3-c3ccccn3)ccn2)c1 [GW679395],30,0,0,0,0,5,0,8,15,0,0,0,32,0,2,1,0,8,4,0
OCCCNc1nccc(-c2c(-c3cccc(C(F)(F)F)c3)nn3cc(C(F)(F)F)ccc23)n1 [GW630813],0,0,0,5,0,0,0,17,0,7,0,0,33,0,0,0,13,0,0,0
Nc1ncnc2c1ncn2-c1cccc2ccccc12 [SKF-97184],0,0,21,0,0,0,0,0,28,0,0,0,6,0,0,35,0,0,0,0
FC(F)(F)c1ccc(-c2ncn(CCCN3CCOCC3)c2-c2ccncc2)cc1 [SB-217780],0,9,4,0,0,0,0,0,0,27,40,13,4,7,0,39,1,0,4,13
Cn1c(=O)c(F)c(Nc2ccc(I)cc2F)c2c(=O)n(OC[C@H](O)CO)cnc21,0,0,13,0,0,0,0,0,9,30,10,30,9,0,0,0,0,0,2,0
CCC(=O)c1c(-c2ccccc2)c2cc(Cl)ccc2c(=O)n1Cc1cc(C(=O)NC2CC2)n(C)n1,32,22,5,0,0,0,0,22,26,0,0,0,0,0,0,9,4,62,0,0
O=C(NCCNc1ccnc(Nc2ccc(F)cc2)n1)Nc1ccc2c(c1)OCO2 [GSK1379882],24,0,2,18,11,14,0,28,0,36,0,17,7,0,10,0,7,0,0,11
Nc1nc(N)c2nc(-c3ccccc3)[nH]c2n1 [SKF-12778],0,17,14,63,73,7,15,3,13,1,19,3,0,0,0,7,0,1,16,0
C[C@@H]1CC[C@H](C(=O)NC2CCCCC2)CN1c1cc(-c2ccc3c(N)n[nH]c3c2)nc(N)n1 [GSK2291363],29,7,14,20,6,9,7,,24,69,4,78,52,0,0,0,21,5,27,0
Cl.NS(=O)(=O)c1cccc(Nc2cc(-c3ccc(F)cc3)n[nH]2)c1 [GW824645],0,0,18,0,0,0,0,4,29,0,0,0,23,7,0,45,0,33,0,0
CCCNC(=O)Nc1ccc(Oc2ncnc3ccn(C)c23)cc1,0,0,12,0,0,0,1,7,60,0,0,0,14,10,0,16,0,0,0,0
CCn1c(-c2nonc2N)nc2ccccc21 [SB-693162/GW549034],0,7,0,51,3,16,2,27,37,0,25,6,21,0,34,40,0,15,0,46
Cl.c1ccc(Cn2cnc3cc(Nc4ncnc5ccccc45)ccc32)cc1 [GW272142],21,0,0,0,0,4,2,0,19,14,0,34,0,0,0,0,6,0,11,4
O=C(Nc1n[nH]c2cc(-c3ccccc3F)ccc12)C1CC1 [SB-733371],0,0,0,10,0,0,0,16,51,46,16,41,0,21,24,0,0,0,0,22
COc1ccc(-c2cc3c(C)nc(N)nc3n([C@H]3CC[C@H](O)CC3)c2=O)cn1,0,0,0,0,4,6,0,0,0,0,0,0,0,40,0,0,0,0,0,0
COc1ccc(Nc2nccc(N3CCC(NS(=O)(=O)c4ccc(NC(C)=O)cc4)C3)n2)cc1 (centres unmarked) [GSK1379729],16,20,17,8,25,7,9,7,14,30,23,18,26,21,3,0,12,16,18,2
Fc1cccc(CSc2nnc(-c3ccc4c(c3)CCO4)o2)c1,79,13,17,35,11,11,22,9,20,0,0,0,0,1,5,0,0,7,2,0
CC(C)(C)c1ccc(C(=O)Nc2cn3cc(-c4ccccc4)ccc3n2)cc1,0,0,0,0,13,40,0,48,51,0,0,0,0,8,0,0,13,0,0,0
COc1ccc(-c2cc3c(C)nc(N)nc3n([C@H]3CC[C@H](OCCO)CC3)c2=O)cn1,0,5,2,0,0,11,0,0,0,7,0,22,2,5,1,0,0,0,0,28
CCC(=O)c1c(-c2ccccc2)c2cc(Cl)ccc2c(=O)n1Cc1cc(S(C)(=O)=O)n(CC(F)F)n1,0,0,8,0,5,0,0,0,11,0,0,0,0,0,6,1,0,13,0,0
COC(=O)c1c(-c2ccccc2)c2cc(Br)ccc2c(=O)n1Cc1ccc(S(C)(=O)=O)cc1,52,15,9,0,11,2,0,35,20,0,7,0,9,0,19,3,17,57,0,29
COc1cc(OC)cc(-c2cc3cnc(N)nc3nc2NC(=O)NC(C)(C)C)c1,0,0,15,0,0,0,0,0,0,0,0,0,8,54,0,0,0,10,0,0
CCC(=O)c1c(-c2ccccc2)c2cc(Cl)ccc2c(=O)n1Cc1cc(S(C)(=O)=O)n(CCC(C)(C)O)n1,0,19,15,8,10,15,8,16,17,12,10,21,12,0,6,9,33,1,7,11
O=c1cc(N2CCOCC2)nc2n(Cc3ccc(F)c(Cl)c3)ccn12 [GSK2297099],20,0,19,13,14,2,0,0,0,0,0,0,13,0,0,0,5,8,0,0
Nc1n[nH]c2nnc(-c3ccccc3)c(-c3ccccc3)c12 [GW554060],35,0,14,0,9,0,4,0,35,13,0,22,35,0,41,0,22,2,8,10

# Source: publication PMC5540273 (PLoS ONE, 2017)
